Autofluor counter: counter-screen for toxin protease inhibitors: compound fluorescence; compound autofluorescence counterscreen, microsphere flow cytometry; stronger effect = higher value; fluorescence intensity (concentration not given with the values); actives 3.1% (n = 360,000); in the data active means fluorescence intensity above about 16000; inconclusive means no clear call, values can overlap the other calls
Anthrax LF prot: inhibitors of Bacillus anthracis lethal factor protease | multiplex microsphere protease cleavage assay, LF | inhibition, % at 10 µM | actives 0.12% (n = 360,000) | AID 588501; further: plate controls were buffer without enzyme for full effect and enzyme alone for no effect
BoNT-A LC inh2: inhibitors of Botulinum neurotoxin A light chain protease; multiplex microsphere protease substrate cleavage, flow cytometry; AID 588499; actives 0.17% (n = 360,000); inhibition, % at 10 µM; further: plate controls were buffer without enzyme for full effect and enzyme alone for no effect
VHR inh abs: blocks human VHR1 dual specificity phosphatase; inhibition, % at 13.3 µM; recombinant VHR phosphatase, pNPP absorbance; P51452; actives 0.52% (n = 290,000); in the data active means inhibition above about 50%
Target sequence (P51452 whole entry, looked up): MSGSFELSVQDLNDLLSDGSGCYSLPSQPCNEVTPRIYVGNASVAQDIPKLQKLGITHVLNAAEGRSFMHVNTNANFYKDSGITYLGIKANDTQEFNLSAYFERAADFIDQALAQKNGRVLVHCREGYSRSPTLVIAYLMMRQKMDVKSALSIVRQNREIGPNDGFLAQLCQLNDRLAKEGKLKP
BoNT F protease: blocks Botulinum neurotoxin F light chain protease; Multiplex microsphere protease cleavage assay, flow cytometry; inhibition, % at 10 µM; actives 0.22% (n = 360,000); AID 588497; in the data active means inhibition above about 35%, passing the limit was not always enough; inconclusive means no clear call, values can overlap the other calls; further: plate controls were buffer without enzyme for full effect and enzyme alone for no effect
MazEF act: increases E. coli MazEF RNase cleavage of RNA | P0AE70 | FAM/BHQ RNA-DNA oligo cleavage fluorescence, 5 h | activation, % at 20 µM | actives 0.32% (n = 350,000) | AID 504720; in the data active means activation above about 50%
Target sequence (P0AE70 whole entry, looked up): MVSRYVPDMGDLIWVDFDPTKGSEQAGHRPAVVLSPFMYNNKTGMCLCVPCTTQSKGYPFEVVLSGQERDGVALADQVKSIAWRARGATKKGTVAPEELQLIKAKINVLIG
* = called active by the depositor; i = inactive; ? = inconclusive; . = not tested or not shown; ! = not active in a repeat. Shown are actives, neighbours in structure and some others; about 4% of the full set was active somewhere. Unless noted, no stated cut-off is given here; in the data, active means inhibition above about 30%; inconclusive means no clear call, values can overlap the other calls; inactive means below that.

SMILES | Autofluor counter | Anthrax LF prot | BoNT-A LC inh2 | VHR inh abs | BoNT F protease | MazEF act
Cc1c(C(=O)N2CCCC2)oc2ccc(Br)cc12 | 5722 | -4.0 | -2.4 | 53.4* | 1.1 | 0.2
NNc1ccc(Cl)nn1 | 6100 | -7.0 | 0.3 | 6.1 | 7.2 | 5.8
Cn1cc(CNC(=O)C23CC4CC(CC(C4)C2)C3)cn1 | 3911 | 7.8 | 3.0 | 3.3 | 35.5* | -4.0
COC(=O)c1cn[nH]c1NC(=S)Nc1ccc(C)cc1Cl | 23473* | -0.1 | ? | -15.3 | -2.1 | 7.0
CCN1CCN(C(=O)CCNC(=O)Cn2cnc3ccccc3c2=O)CC1 | 2970 | 6.2 | -1.0 | 26.0 | 6.5 | -29.1
COC(=O)C1=C(C)N(C)C(=O)NC1c1cc(Cl)cc(Cl)c1OC (stereo not drawn) | 17435* | 0.4 | ? | -4.0 | -5.2 | 10.4
Cc1oc(-c2ccc(Cl)cc2)nc1CN1CCCC(C(=O)N2CCOCC2)C1 (stereo not drawn) | 5155 | -0.8 | 1.0 | -16.2 | -1.3 | -26.7
COC(=O)c1sccc1NC(=O)c1cc(-c2ccc(C)cc2)nc2ccccc12 | 2623 | 0.4 | 0.5 | 13.9 | -8.2 | -6.4
Cc1cc(C)n(C(=O)CNC(=O)c2cccs2)n1 | 3565 | -3.9 | 0.4 | -20.8 | 15.8 | 9.2
Cc1ccccc1-c1noc(C2CCCCC2)n1 | 22659* | -2.5 | ? | 5.7 | -4.2 | -1.8
CCc1ccc(-c2nc(CN3CCC(C(=O)NCc4ccc(F)cc4)CC3)c(C)o2)cc1 | 24227* | -3.3 | ? | 2.7 | -8.3 | -16.7
COc1ccc(/C=N/NC(=S)Nc2ccccc2)cc1COc1cccc(C)c1C | 4946 | -8.0 | -0.5 | -7.7 | 0.4 | -2.7
COc1ccccc1N(CC(O)CN1C(=O)NC(C)(C)C1=O)S(=O)(=O)c1ccc(C)cc1 (stereo not drawn) | 2383 | 0.3 | -0.1 | 27.5 | -3.2 | 1.0
Cc1cccc(C)c1-n1nnnc1SCSc1nnnn1-c1c(C)cccc1C | 21580* | -0.7 | ? | -0.6 | 5.2 | -2.3
Cc1ccc(Cn2ccc(NC(=O)c3cc(-c4cccs4)on3)n2)cc1 | 25079* | 0.4 | -3.2 | 17.2 | -6.5 | -39.1
O=C(Nc1ccc(NS(=O)(=O)c2ccccc2)cc1)c1ccc(Cl)cc1 | 5541 | -3.3 | -6.1 | 14.2 | -6.8 | 5.2
CC(C)(C)c1ccc(-c2n[nH]c(=S)n2C2CCCC2)cc1 | 22762* | -3.7 | ? | 11.6 | 0.0 | -2.6
CCN(CC)c1ccc(NC(=O)COc2ccccc2C)cc1S(=O)(=O)Nc1ccccc1OC | 2513 | 0.9 | -0.8 | 29.9 | -6.2 | 5.3
CC(=O)Nc1ccc(NC(=O)c2ccc(NS(=O)(=O)c3cc(C(C)(C)C)cc(C)c3C)cc2)cc1 | 2027 | 0.8 | 0.2 | 2.6 | -1.7 | 22.1
CCN(CCCNC(=O)CC(C(=O)N1CCc2ccccc21)n1ccnc1)c1ccccc1 (stereo not drawn) | 18267* | -12.3 | 6.1 | 28.5 | 5.2 | 0.6
COc1ccc(-n2nc3cc(C)c(N)cc3n2)cc1Cl | 3468 | -7.1 | -3.0 | 8.1 | -13.8 | -21.3
COc1ccc(-c2csc(N(Cc3ccccc3)C(=O)COc3ccc(Cl)cc3)n2)cc1 | 10521 | -3.8 | -1.2 | 30.4 | -5.0 | 3.9
COc1cccc(C(=O)N2N=C(c3ccccc3)CC2(O)C(F)(F)F)c1 (stereo not drawn) | 2532 | -2.0 | 0.4 | -11.2 | -1.8 | -259.5
CCOC(=O)N1CCN(C(=O)/C(=C/c2ccc(OC)cc2)NC(=O)c2ccccc2)CC1 | 2819 | -0.1 | 0.1 | 31.9 | -13.0 | 6.0
O=C(c1csc2ccccc12)N1CCCCCC1 | 20758* | 1.5 | -1.8 | 18.8 | -1.7 | -2.2
SMILES | Autofluor counter | Anthrax LF prot | BoNT-A LC inh2 | VHR inh abs | BoNT F protease | MazEF act
O=C(Nc1ccon1)c1ccccc1Cl | 8322 | 2.7 | 0.3 | 1.4 | 3.7 | 7.9
Cn1c(CCNC(=O)c2ccco2)nc2cc(NS(=O)(=O)c3ccc(Cl)cc3)ccc21 | 21550* | -1.7 | -6.0 | 18.2 | -6.5 | 1.6
COc1cc(CN2CCCC(C(=O)Nc3ccccc3Oc3cccnc3)C2)ccc1F (stereo not drawn) | 5990 | 0.6 | 0.6 | 12.8 | -0.1 | 2.2
Cc1c(NC(=O)c2ccccc2)c(=O)n(-c2ccccc2)n1C | 3241 | 2.8 | -0.2 | 4.4 | 2.5 | -0.9
CSc1ccc(S(=O)(=O)NCC(=O)OCCOc2ccccc2)cc1[N+](=O)[O-] | 5708 | -3.7 | 0.3 | . | 3.7 | 78.1*
COCc1[nH]nc2c1C(c1ccnc3ccccc13)C(C#N)=C(N)O2 (stereo not drawn) | 16149* | -3.2 | 0.0 | -12.4 | 0.4 | -1.7
CCc1cc2c(=O)c(-c3nc4ccccc4n3C)c(C)oc2cc1OC(C)=O | 5761 | -3.0 | -0.6 | 21.2 | -9.1 | -0.8
CCNC(=S)NNC(=O)Nc1ccccc1 | 23334* | -4.7 | -0.4 | 31.0 | -0.7 | 2.3
Cc1ccc(C)c(NC(=O)C2COc3ccccc3O2)c1 (stereo not drawn) | 3820 | -5.4 | -2.8 | 31.8 | -36.1 | 7.1
Cc1ccccc1-c1nc2sc(-c3ccccc3)cc2c(=O)o1 | 17440* | -5.1 | ? | 24.6 | 7.3 | -3.7
Cc1ccc(-n2c(-c3ccc(Br)cc3)c[n+]3c2CCc2ccc4cccnc4c2-3)cc1 | 21635* | 1.7 | -1.5 | 31.1 | 0.9 | -18.6
COc1ccc(C(=O)CSc2cc(C)[nH]c(=O)n2)cc1 | . | . | . | 50.2* | . | -2.8
CSc1ncccc1C(=O)OCC(=O)NC1CCCc2ccccc21 (stereo not drawn) | 3962 | -3.8 | -0.6 | . | -9.9 | 0.3
CCOc1ccc(CNC(=O)C2CCN(c3nnc(C)c4c(C)n(-c5ccc(C)cc5)nc34)CC2)cc1 | 17592* | 5.1 | -4.9 | -17.6 | 10.4 | 11.3
CCOC(=O)c1cc(CC)sc1NC(=O)c1cc([N+](=O)[O-])ccc1N1CCOCC1 | 8418 | -10.7 | 1.1 | 3.8 | 3.8 | 0.9
CCNCCOC(c1ccccc1)c1ccccc1 | 18751* | -11.7 | ? | -13.7 | 1.8 | 1.1
COc1ccc(C(=O)Cn2c3ccccc3n3nc(CCC(=O)O)c(=O)nc23)cc1OC | 20229* | 2.5 | -0.5 | 30.5 | -1.2 | -0.2
COc1ccccc1NS(=O)(=O)c1cc(NC(=O)Cc2n[nH]c(=O)c3ccccc23)ccc1Cl | 2986 | -0.7 | 0.5 | . | -3.8 | -3.1
Cc1csc(NC(=O)CSc2nc3ccccc3c(=O)[nH]2)n1 | 10517 | 16.2 | -0.1 | 6.7 | 8.5 | -14.5
COCCNC(=O)Nc1ccc2nc(-c3cccs3)c(-c3cccs3)nc2c1 | 4576 | 57.4* | 132.5* | 28.5 | 41.6* | 1.5
Cc1noc(C)c1C(=O)Nc1sc(C)c(-c2ccccc2)c1C#N | 22924* | -1.9 | ? | -2.4 | 2.7 | 5.0
CCOC(=O)N1CCN(c2ncnc3c2oc2nc(C(C)C)c4c(c23)CCC4)CC1 | 20792* | -5.3 | 3.7 | 3.0 | 4.3 | 55.0*
O=C(Nc1ccc(NS(=O)(=O)c2ccccc2)cc1)c1ccccc1 | 4015 | -12.2 | -3.2 | -11.4 | -20.2 | 25.8
Brc1ccccc1OCCCn1cnc2ccccc21 | 19986* | -1.3 | 1.3 | 20.1 | 3.4 | -5.2
CCOc1ccc(C(CC(=O)O)NC(=O)C23CC4CC(CC(C4)C2)C3)cc1 (stereo not drawn) | 21930* | 0.2 | -4.8 | 17.6 | -6.8 | 3.4
